Compound activity deposited in PubChem by National Center for Advancing Translational Sciences (NCATS).
IL-1B inflam inh – qHTS for Inhibitors of Inflammasome Signaling: IL-1-beta AlphaLISA Primary Screen; THP-1 LPS/ATP IL-1B secretion, AlphaLISA, 16 h; hits give low values; activity change, % at 57.5 µM; actives 4.7% (n = 360,000); in the data active means activity change below about -50%; inconclusive means mostly about -30% to -49%
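THP-1 cells pretreated 1 hr with compounds (up to 57.5 uM final), then stimulated with LPS (250 ng/mL final) plus ATP (1.25 mM final); secreted IL-1B measured by AlphaLISA after 16 hr, decreased signal indicating inhibition.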
LDHA inh – qHTS assay for inhibitors of human lactate dehydrogenase. L-lactate dehydrogenase A chain (Homo sapiens), P00338. purified LDHA, NADH/diaphorase-resazurin fluorescence; hits give low values. activity change, % (values are at about 110 or 230 µM). actives 0.15% (n = 480,000); in the data active means activity change below about -30%; inconclusive means mostly about -25% to -30%
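LDH5 2 nM; NADH 0.06 mM, pyruvate 0.2 mM; 200 mM Tris pH 7.4, EDTA, Tween-20; 5 min RT. Detection: diaphorase 0.133 mg/mL + resazurin 37 µM, fluorescence ex540/em590 at 0 and 20 min; normalized to enzyme-free and DMSO wells.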
RORg inh – qHTS for inhibitors of ROR gamma transcriptional activity. Drosophila S2 Gal4-RORgamma UAS-luciferase reporter, 20 h. Potency, µM (doses to about 53.6 µM), actives largely listed as inhibitors. actives 5.4% (n = 310,000). Nuclear receptor ROR-gamma (Mus musculus), P51450; further: nearly all actives have a fitted effect of over 60% in size
Target sequence (P51450 whole entry, looked up, the tested form may be a part): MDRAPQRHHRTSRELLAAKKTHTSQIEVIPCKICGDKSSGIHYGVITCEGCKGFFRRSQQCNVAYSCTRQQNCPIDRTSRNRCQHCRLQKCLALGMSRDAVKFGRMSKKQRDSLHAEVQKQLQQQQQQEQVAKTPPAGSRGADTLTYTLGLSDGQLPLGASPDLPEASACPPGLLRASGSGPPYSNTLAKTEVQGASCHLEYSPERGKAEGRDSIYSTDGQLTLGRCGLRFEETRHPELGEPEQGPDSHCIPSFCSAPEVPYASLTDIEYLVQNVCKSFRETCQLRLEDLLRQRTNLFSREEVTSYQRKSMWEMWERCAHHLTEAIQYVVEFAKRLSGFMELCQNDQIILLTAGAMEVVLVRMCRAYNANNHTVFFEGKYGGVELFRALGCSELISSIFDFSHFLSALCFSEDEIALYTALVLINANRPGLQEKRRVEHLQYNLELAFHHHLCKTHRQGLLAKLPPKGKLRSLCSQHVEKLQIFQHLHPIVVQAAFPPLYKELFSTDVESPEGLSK
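Stably transfected Drosophila Schneider cells are the test system, with ROR gamma fused to Gal4 and luciferase under UAS control; luminescence is read after 20 hr of 700 uM copper sulfate induction at ambient temperature.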
DT40 TDP1 no CPT – qHTS for Inhibitors of human tyrosyl-DNA phosphodiesterase 1 (TDP1): qHTS in cells in absence of CPT | DT40 Tdp1-/- hTDP1 cells, no CPT, ATP luminescence, 48 h | Potency, µM (doses to about 46.2 µM), hits mostly inhibitors | actives 15% (n = 420,000) | AID 686978, 2013; further: nearly all actives have a fitted effect of over 55% in size
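Growth of hTDP1-complemented DT40 Tdp1-knockout cells is measured by ATP luminescence after at least 48 hr compound exposure at 37 °C, with DMSO substituting for the 20 nM CPT used in the parallel screen.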
TDP1 cell CPT – qHTS for Inhibitors of human tyrosyl-DNA phosphodiesterase 1 (TDP1): qHTS in cells in presence of CPT. actives 12% (n = 420,000). AID 686979, 2013. Potency, µM (titrated, usually from 46.2 µM), most hits filed as inhibitors. chicken DT40 Tdp1-/-;hTDP1 cells + 20 nM CPT, ATP luminescence, 48 h; further: nearly all actives have a fitted effect of over 55% in size
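Cell growth measured by CellTiter-Glo luminescence after a minimum 48 h, 37 C compound exposure with 20 nM CPT in Tdp1-knockout DT40 cells stably expressing hTDP1, seeded 400/well; qHTS titration format.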
VP16 counter – VP16 counterscreen qHTS for inhibitors of ROR gamma transcriptional activity. AID 2546, 2010. actives 3.5% (n = 310,000). Potency, µM (top dose mostly 53.6 µM), actives largely listed as inhibitors. Drosophila S2 Gal4-VP16 UAS-luciferase, luminescence, 20 h;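 further: Gal4-VP16 expression switched on by copper sulfate through the metallothionein promoter; nearly all actives have a fitted effect of over 50% in size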
Of the large screens only hits and unclear results are named; the others gave an inactive call. In the library only some 18% were active in any assay of this set; here they are far more common. Unless noted, the call rests on the fitted dose curve; in most records, active means well fitted curve in the direction sought with a large enough effect; inconclusive means small, poorly fitted or top-dose-only effect, or another doubt; inactive means no such curve, though single readings can be large; an effect the other way counts as inactive or inconclusive.

O=C(NCC#Cc1ccccc1)N1CCCCCCC1	none (no result: IL-1B inflam inh, RORg inh, DT40 TDP1 no CPT, TDP1 cell CPT, VP16 counter)
CN1CCN(C2(CNC(=O)COc3ccc4ccc(=O)oc4c3)CCCCC2)CC1	none (no result: IL-1B inflam inh, RORg inh, DT40 TDP1 no CPT, TDP1 cell CPT, VP16 counter)
O=C(C1CCCC1)N1CCC(CO)(Cc2ccccc2Cl)CC1	IL-1B inflam inh inconclusive, DT40 TDP1 no CPT inconclusive, TDP1 cell CPT inconclusive
COc1cc(C)c2sc3ccccc3c(=O)c2c1NCCN(C)C	DT40 TDP1 no CPT 5.8µM, TDP1 cell CPT 6.5µM (no result: IL-1B inflam inh, RORg inh, VP16 counter)
CCCOc1ccc(-c2cn3ccccc3n2)cc1[N+](=O)[O-]	DT40 TDP1 no CPT 14.6µM, TDP1 cell CPT inconclusive
CCOc1cc(/C=N/NC(=O)c2cc3c(ccc4ccccc43)o2)ccc1O	IL-1B inflam inh -51, RORg inh inconclusive, DT40 TDP1 no CPT inconclusive, TDP1 cell CPT 23µM
CCc1cc2c(=O)c(-c3ccc4c(c3)OCCCO4)coc2cc1OS(C)(=O)=O	none (no result: IL-1B inflam inh, RORg inh, DT40 TDP1 no CPT, TDP1 cell CPT, VP16 counter)
CCCc1cc2c(=O)c(-c3ccc4c(c3)OCCO4)c(C)oc2cc1OS(C)(=O)=O	DT40 TDP1 no CPT 23.1µM, TDP1 cell CPT 18.4µM
O=C(NC1CC1)C(Sc1ccccn1)c1ccccc1 (configuration not stated)	none (no result: IL-1B inflam inh, RORg inh, DT40 TDP1 no CPT, TDP1 cell CPT, VP16 counter)
Cc1cccc(NC(=S)N2CCN(S(=O)(=O)c3ccccc3)CC2)c1	RORg inh inconclusive
COc1ccccc1NS(=O)(=O)c1ccc(C(=O)NCc2ccco2)cc1	DT40 TDP1 no CPT inconclusive, TDP1 cell CPT 10.3µM (no result: RORg inh, VP16 counter)
CC(C)(C)C(=O)Cn1ncc(N2CCCC2)c(Br)c1=O	none
Cc1sc(Nc2ccc([N+](=O)[O-])cc2)nc1-c1c(C)n(C)n(-c2ccccc2)c1=O	DT40 TDP1 no CPT 23.1µM, TDP1 cell CPT inconclusive
Cc1cc(-c2ccc(C)c(S(=O)(=O)NCCCN3CCN(c4ccccc4)CC3)c2)on1	DT40 TDP1 no CPT 23.1µM, TDP1 cell CPT inconclusive
CN(CC(=O)Nc1cccc(F)c1)C(=O)CCCc1nc2ccccc2c(=O)[nH]1	TDP1 cell CPT inconclusive (no result: RORg inh, VP16 counter)
Cn1cc(CN2CCC(Oc3ccc(C(=O)N4CCCC4)cc3)CC2)cn1	none
COc1ccc(-c2n[nH]c(=S)n2-c2ccc(C)cc2)cc1OC	RORg inh 16µM, VP16 counter inconclusive
CCOC(=O)CSc1nc2cc(S(=O)(=O)N3CCOCC3)ccc2n1CC	IL-1B inflam inh -90.3 (no result: RORg inh, VP16 counter)
CC(C)n1nc(C(=O)Nc2nc(-c3ccc(F)cc3)cs2)c2ccccc2c1=O	none (no result: IL-1B inflam inh, RORg inh, DT40 TDP1 no CPT, TDP1 cell CPT, VP16 counter)
O=C(CSc1nnnn1-c1ccccc1)Nc1ccc(N2CCOCC2)cc1	none
COc1cccc(-c2nnc(NC(=O)c3ccco3)s2)c1	DT40 TDP1 no CPT inconclusive
Brc1ccc(C2=CC(c3cccs3)n3ncnc3N2)cc1 (configuration not stated)	RORg inh inconclusive, DT40 TDP1 no CPT 7.3µM, TDP1 cell CPT inconclusive, VP16 counter inconclusive
CN(C)CCNc1cccc2sc3ccc(O)cc3c(=O)c12	IL-1B inflam inh -95, DT40 TDP1 no CPT 0.33µM, TDP1 cell CPT 0.18µM (no result: RORg inh, VP16 counter)
CCn1cc(S(=O)(=O)CC(=O)Nc2cc(C)on2)c2ccccc21	DT40 TDP1 no CPT inconclusive
Cc1cccc(C)c1NC(=O)COn1nnc2ccc(C(F)(F)F)cc21	none
CC(C)COc1ccc(C(=O)Nc2cc(S(=O)(=O)N3CCOCC3)ccc2N2CCCC2)cc1	DT40 TDP1 no CPT 26µM, TDP1 cell CPT 16µM (no result: RORg inh, VP16 counter)
CCOC(=O)c1cnc(SCc2nc(N)nc(Nc3ccccc3)n2)nc1N	DT40 TDP1 no CPT 16µM, TDP1 cell CPT 16µM
COc1ccc(-c2nc(C#N)c(N3CCN(C(=O)c4cccs4)CC3)o2)cc1OC	none (no result: IL-1B inflam inh, RORg inh, DT40 TDP1 no CPT, TDP1 cell CPT, VP16 counter)
Nc1nc2cc(S(=O)(=O)N3CCOCC3)ccc2o1	DT40 TDP1 no CPT inconclusive, TDP1 cell CPT 23.1µM (no result: RORg inh, VP16 counter)
